The results in this text go back to the supplement of paper PMC6555819.

The subject of this assay is VDR:RXRa (NR concentration 270 nM, RXRa partner concentration 90 nM). Description: PBM binding z-score (relative to random genomic background probes); higher = stronger binding; sequences stand for … in GC…GCGATTGACAGCGTAGAATGAAGG
The procedure:
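Protein-binding microarray (Agilent 4x180K custom design, double-stranded 60-nt probes: 5' GC cap, 34-nt variable region, 24-nt constant primer region; full probe sequence given). Purified or IVT nuclear receptor:RXRα heterodimers (3:1 NR:RXRα, mostly 270:90 nM) or homodimers were incubated for 1 h in PBS with 2% milk and no ligand, then detected with Alexa488 antibodies. Fluorescence from o1-orientation probes (~5 replicates averaged) was converted to z-scores against 500 random hg19 background probes. Variable regions are seed direct-repeat (DR0–DR5) sites, all their single-nucleotide variants and half-site ablations.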
Turning to ACTATTACTTGACTTAGGGCAACCGATACGACGC, the PBM binding z-score came out at 0.428.

Sequence CGTCCTAGGTCAAGGTCAGTGAAAGAGACTCGAA gave a PBM binding z-score of 3.2.

Sequence CGAACTAGGTCACGGACAGTGAATCTCCGCACGC yielded a PBM binding z-score of 2.74.

As to TGAATGAGGTTAAAGATCAGCGAACGTGGCGTCG, the PBM binding z-score stood at 1.75.

In turn, ATCGAAAGGTCGTGCGGTGAGTATACAGAAAGGC displayed a PBM binding z-score of 3.46.

The sequence ATCCCTAGGTAAGACTCAGTTCAGTGAAGAACGC came in with a PBM binding z-score of 1.05.

In turn, TGTCAAAGTCCAAAGGTAACGTAAGTATCCACAC registered a PBM binding z-score of 0.386.

For ACTAGCAGGCCAAGTTTGGGTCTCTCAAACAAAG, the PBM binding z-score was -0.766.

As for ACTCGGAGGACAACGGTCAGAGCTACGCCAGTGA, the PBM binding z-score was -0.667.

The sequence GCTGCTAGGTCAACTGACGGTCAGCTAAAGCTCG had a PBM binding z-score of 1.88.

ACTCGGAGGACAAAGTTCAGAGCTACGCCAGTGA: the PBM binding z-score is 1.95.

On to CCTCGGAGGACAGAAGGTTAGAGCTGTCCGCTTT, for which the PBM binding z-score was -0.275.

For CCGAGTAGGTTATGGGCCATTCAGGCAACGGTGA, the PBM binding z-score is -0.116.

Take CCTTACGGGTCACTGAAAGGTTATAGCATTTGGA: the PBM binding z-score turned out to be 4.52.

Sequence CTCGAAAGGTCGGTTGAGGTGAGTATGCGGATAA had a PBM binding z-score of 2.15.

Regarding GCAGACAGGTGAAACGCAGGTAACTCTGGGTGGC, the PBM binding z-score was -0.545.

CGTCCAAGGTCAAAGGTCAGTGAGGAGATGACGG had a PBM binding z-score of 6.92.

For ACTGACGGGTCAACGAGGTTATAGCACGCGTATA, the PBM binding z-score amounted to 7.41.

The sequence GCTATTAGATGAAAGGGCAACCGAATGATTCTCG came in with a PBM binding z-score of 0.125.

Consider CCTGATAGGTCAATGGTCAGCTAAAGCAGCTCGC, for which the PBM binding z-score amounted to 1.99.

For CTTCAAAGTTCAAGGTAACGTAACAGAAAGCAGC, the PBM binding z-score worked out at 3.51.

As to GCTAGCAGGCCATTTGGATCACTCAATGACGGGC, the PBM binding z-score is -0.73.

Consider TCATATAGGTAAAAGGTAAAAGTCGGTGTGGTAA, for which the PBM binding z-score was determined as 1.33.

CGTCCAAAGTCAATGCTAGGTCAGTGAAAGCATT displayed a PBM binding z-score of 0.457.

Sequence ACAGACAGGTGATGAAGGTACCTCAGGCTATCAT gave a PBM binding z-score of -0.291.

Consider TCAGACAGGCGAAGGTAACTCAGGTACGCAGTCG, for which the PBM binding z-score worked out at 0.498.

Regarding TTACCAAGGTGAAAGGTCGTGGATGCACGCCTTG, the PBM binding z-score stood at 3.28.

TCTTGTAGATCAAAGGTTAAGCAAGCCGAAGCCT yielded a PBM binding z-score of 1.65.

Sequence GCTTGTAGATCACGGTTAAGAAAGACTAAGCTAA gave a PBM binding z-score of -0.34.

The sequence TCAGACAGGTGAAGTTAACTCAGGTACGCAGTCG yielded a PBM binding z-score of 0.573.

ATCTCTAGGTAAAGTTCAGTGGAAGATCGATAGA came in with a PBM binding z-score of 1.44.

Sequence CCAGCCAGGTGAGAAGGTAACTCAGCCTCGATTA showed a PBM binding z-score of -0.314.

Turning to TCTGCTAGGTCAGTTGGTTAGCTAACGAGCTGCC, the PBM binding z-score is 0.227.

Sequence TCAGACGGGTGAAGGTAACTCAGGTACGCAGTCG gave a PBM binding z-score of 0.218.

The sequence GATACAGGGTCAGCTAGAGGCCTGAGTATGGAAA had a PBM binding z-score of 2.2.

The sequence CCTCGTTGGTCAGGAGGTCACACACCGGATATGA had a PBM binding z-score of 3.77.

Sequence CCAGACAAGTGAGAAGGTAACTCAGCCTCGATTA had a PBM binding z-score of 0.143.

Sequence CAAACTAGGTCGAGAGGTCAAAGTCCGCTTCCCG returned a PBM binding z-score of 5.01.

For the sequence TCCTATAGGTAAAAGGTGAAAGTCGGTGTGGTAA, the PBM binding z-score was 1.17.

CGTCAAAGTCCAACTAAGGTAACGTAAAGCACGC registered a PBM binding z-score of 0.393.
